Assay [1] is described as follows: qHTS assay for small molecule agonists of the p53 signaling pathway (AID 651631; calls by dose curve; further: nearly all actives have a fitted effect of over 15% in size). The method, boiled down: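 HCT-116 cells carrying a beta-lactamase reporter under p53 response elements were dosed with compound for 16 h at 37 °C. LiveBLAzer B/G FRET substrate was then added for 2 h at room temperature, and fluorescence intensity was read to detect pathway agonism.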
Background: Quantitative high-throughput screening tests each substance at several concentrations.

A short description of assay [2]: qHTS assay for small molecules that induce genotoxicity in human embryonic kidney cells expressing luciferase-tagged ATAD5 (AID 651632). Further: nearly all actives have a fitted effect of over 15% in size. In short, it runs like this:
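Reporter cells (HEK293T) express luciferase-tagged ATAD5, a protein that accumulates after DNA damage. Treat 16 hr at 37C/5% CO2, add Amplite, wait 30 min at RT, and read luminescence.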

Assay [3] is described as follows: qHTS assay for small molecule agonists of the p53 signaling pathway - cell viability (AID 651633; calls by dose curve;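 further: p53RE-bla HCT reporter cells with a stable beta-lactamase p53 reporter; series mostly up to about 83 µM; nearly all actives have a fitted effect of over 30% in size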). In short, it runs like this: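 p53RE-bla cells were treated with compound for 16 hours at 37 C. Cytotoxicity was then measured as CellTiter-Glo luminescence after 30 min at room temperature.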
A short description of assay [4]: qHTS assay for small molecules that induce genotoxicity in human embryonic kidney cells expressing luciferase-tagged ATAD5 - cell viability (AID 651634; calls by dose curve; further: nearly all actives have a fitted effect of over 25% in size). In short, it runs like this:
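Seeding of 2,000 HEK293T ATAD5-luciferase cells per well preceded pin-tool compound transfer. Plates sat 15.5 hr at 37C under 5% CO2, then fluorescence was read after 30 min with CellTiter-Fluor.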

A short description of assay [5]: qHTS assay for small molecule disruptors of the mitochondrial membrane potential - cell viability (AID 720634; calls by dose curve;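 further: human HepG2 liver cancer cells; series mostly up to about 83 µM; nearly all actives have a fitted effect of over 20% in size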). In short, it runs like this: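 Measuring cytotoxicity alongside mitochondrial potential, the screen quantified ATP by luminescence in HepG2 cells after 1 hr compound incubation and a 30 min room-temperature CellTiter-Glo step.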
Assay [6] is described as follows: qHTS assay for small molecule disruptors of the mitochondrial membrane potential (AID 720635). The method, boiled down:
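HepG2 cells exposed to compound 1 hr at 37C, then Mito-MPS dye 30 min. Ratio read of aggregate (540/590 nm) versus monomer (490/535 nm) fluorescence.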

Assay [7] can be described thus: qHTS assay to test for compound auto fluorescence at 590 nm (red) in HepG2 cells (AID 720674). In short, it runs like this: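 Fluorescence at 590 nm emission following 540 nm excitation was recorded from HepG2 wells one hour after compound transfer, with DMSO-only wells as vehicle and Rose Bengal sodium equivalency as the scale.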
Assay [8] is described as follows: qHTS assay to test for compound auto fluorescence at 535 nm (green) in HepG2 cells (AID 720675).
A short description of assay [9]: qHTS assay to test for compound auto fluorescence at 460 nm (blue) in HEK293 cells (AID 720678). In short, it runs like this: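 HEK293, 2,000 cells/well, 10% dialyzed FBS; attach 4-5 hr 37C; pin compound or DMSO; o/n 37C/5% CO2; fluorescence 405/460 nm; triamterene-equivalent units.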
Assay [10] can be described thus: qHTS assay to test for compound auto fluorescence at 590 nm (red) in HEK293 cells (AID 720679). The method, boiled down: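 Intensity at 540nm excitation and 590nm emission is reported as Rose Bengal sodium-equivalent autofluorescence. Measurements followed overnight exposure (37C, 5% CO2) of HEK293 cells, 2,000 per well, to 23 nL compound.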
Assay [11] in a line: qHTS assay to test for compound auto fluorescence at 535 nm (green) in HEK293 cells (AID 720680).
Assay [12] in a line: qHTS assay to test for compound auto fluorescence at 460 nm (blue) in HEK293 cell free culture (AID 720681). The method, boiled down:
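Compounds were added to cell-free DMEM with 10% FBS and fluorescence read directly. The blue channel used 405 nm excitation and 460 nm emission, with triamterene as the reference fluorophore.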

The nature of assay [13]: qHTS assay to test for compound auto fluorescence at 535 nm (green) in HEK293 cell free culture (AID 720682). The method, boiled down: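 Green-label autofluorescence (485 nm excitation, 535 nm emission) measured on compound added to cell-free culture medium (DMEM, 10% FBS). Output is expressed relative to fluorescein.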
Assay [14] can be described thus: qHTS assay to test for compound auto fluorescence at 590 nm (red) in HEK293 cell free culture (AID 720683). The method, boiled down:
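Cell-free wells of DMEM with 10% FBS received compound, and intrinsic fluorescence was read at excitation/emission 540/590 nm. Values expressed as equivalence to Rose Bengal sodium.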

A short description of assay [15]: qHTS assay to test for compound auto fluorescence at 590 nm (red) in HepG2 cell free culture (AID 720684). In short, it runs like this: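 Compound was pinned into wells holding MEM with 10% FBS and no cells, and red fluorescence was read at Ex/Em 540/590 nm. Signal is expressed as auto fluorescence equivalency relative to Rose Bengal sodium.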
Assay [16] is described as follows: qHTS assay to test for compound auto fluorescence at 460 nm (blue) in HepG2 cell free culture (AID 720685). The method, boiled down: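 Compound (23 nL) or DMSO pinned into cell-free MEM with 10% FBS; blue fluorescence read at 405/460 nm excitation/emission, expressed as auto-fluorescence equivalency to triamterene.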
A short description of assay [17]: qHTS assay to test for compound auto fluorescence at 535 nm (green) in HepG2 cell free culture (AID 720686).
The nature of assay [18]: qHTS assay to test for compound auto fluorescence at 460 nm (blue) in HepG2 cells (AID 720687). In short, it runs like this: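 HepG2 cells in MEM with 10% FBS, attached overnight at 37 C, were exposed to compound or DMSO for 1 hr at 37 C, 5% CO2. Blue fluorescence was read at 405/460 nm, with triamterene as reference fluorophore.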
Assay [19] addresses Glucocorticoid receptor (Homo sapiens) (UniProt P04150). In words: qHTS assay to identify small molecule agonists of the glucocorticoid receptor (GR) signaling pathway (AID 720691; active means well fitted activation curve with a large enough effect in the signal ratio in the repeat runs, not every such curve was filed as active; the % refers to the signal ratio). The method, boiled down: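 Reporter read-out: fluorescence intensity following 2 h room-temperature LiveBLAzer B/G FRET substrate loading. Prior step: GR-bla HeLa cells held 4 h, then treated 18 h at 37 C.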

Assay [20] has the same target. In words: qHTS assay to identify small molecule antagonists of the glucocorticoid receptor (GR) signaling pathway (AID 720692; active means well fitted inhibition curve with a large enough effect in the signal ratio in the repeat runs, not every such curve was filed as active; the % refers to the signal ratio; further: potency means the concentration at half of the fitted maximal effect). In short, it runs like this: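 Dexamethasone (5 nM final) stimulated a stably integrated GRE-beta-lactamase reporter in HeLa cells during 18 h co-incubation with compounds; signal was quantified as fluorescence intensity of B/G FRET substrate after 2 h.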

SMILES strings stand for the structures. Records with an inconclusive call do not appear. Active and inactive are the calls of the source. Unless noted, the call rests on the fitted dose curve; in most records, active means well fitted curve in the direction sought with a large enough effect in the repeat runs; inconclusive means weak or mixed curves; inactive means no such curve, though single readings can be large; an effect the other way counts as inactive or inconclusive.

Glucocorticoid receptor (Homo sapiens), sequence (P04150 whole entry, looked up): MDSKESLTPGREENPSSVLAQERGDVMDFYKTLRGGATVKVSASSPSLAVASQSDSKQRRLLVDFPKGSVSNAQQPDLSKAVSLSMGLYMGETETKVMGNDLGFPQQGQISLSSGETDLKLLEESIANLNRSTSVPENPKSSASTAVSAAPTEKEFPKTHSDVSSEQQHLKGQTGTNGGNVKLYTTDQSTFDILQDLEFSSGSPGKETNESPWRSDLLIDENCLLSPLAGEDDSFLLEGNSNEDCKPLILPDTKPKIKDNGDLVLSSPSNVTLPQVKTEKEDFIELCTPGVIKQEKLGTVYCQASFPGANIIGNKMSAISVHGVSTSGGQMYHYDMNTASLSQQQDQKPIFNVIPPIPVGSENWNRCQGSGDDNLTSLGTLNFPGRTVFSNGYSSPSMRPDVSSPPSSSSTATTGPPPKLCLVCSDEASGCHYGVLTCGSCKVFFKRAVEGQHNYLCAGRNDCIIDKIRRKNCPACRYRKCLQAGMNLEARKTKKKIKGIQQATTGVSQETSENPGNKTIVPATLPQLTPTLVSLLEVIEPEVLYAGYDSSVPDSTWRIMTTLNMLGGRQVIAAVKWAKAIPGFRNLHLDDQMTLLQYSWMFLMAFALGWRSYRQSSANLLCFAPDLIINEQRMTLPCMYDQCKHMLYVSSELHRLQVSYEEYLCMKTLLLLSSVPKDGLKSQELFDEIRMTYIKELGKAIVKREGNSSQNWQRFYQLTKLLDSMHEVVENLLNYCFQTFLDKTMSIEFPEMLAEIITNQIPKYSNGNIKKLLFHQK

For the compound `OCC1CO1` (stereo not given), the Potency result in assay [1], in assay [2], in assay [3], in assay [4], in assay [5] and in assay [6] was “inactive” in each case. Also, the Potency result in assay [19] and in assay [20] was “inactive” throughout. In addition, the outcome in assay [7], in assay [8], in assay [9], in assay [10], in [11] and in assay [12] was inactive. Besides, the compound was called inactive in assay [13], in assay [14], in assay [15], in [16], in assay [17] and in assay [18].
For the compound `O=[N+]([O-])O[C@H]1CO[C@H]2[C@@H]1OC[C@H]2O[N+](=O)[O-]`, the Potency entry in assay [1], in assay [2], in assay [3], in [4], in assay [5] and in [6] was “inactive” each time. Also, the Potency entry in assay [19] was “inactive”. The call in assay [7], in [8], in assay [9], in assay [10], in assay [11] and in assay [12] was inactive. Further, the compound was called inactive in [13], in assay [14], in assay [15], in assay [16], in assay [17] and in assay [18].
As to `N#CC1(N=NC2(C#N)CCCCC2)CCCCC1`, the Potency result in [1], in [2], in [3], in [4], in [5] and in assay [6] was “inactive” each time. Besides, the Potency result in assay [19] and in assay [20] was “inactive” throughout. Further, the result in [7], in assay [8], in assay [9], in [10], in [11] and in [12] was inactive. Also, the compound was classed as inactive in assay [13], in assay [14], in assay [15], in assay [16], in assay [17] and in [18].
Turning to `CCCC(C)(COC(N)=O)COC(=O)NC(C)C` (stereo not given), the Potency entry in assay [1], in [2], in assay [3], in assay [4], in [5] and in assay [6] was “inactive” each time. Besides, the outcome in assay [7], in assay [9], in assay [10], in assay [11], in assay [12] and in assay [13] was inactive. In addition, the call in [14], in assay [15], in assay [16], in assay [17] and in assay [18] was inactive.
As for `CCCCC#N`, the Potency result in [1], in assay [2], in assay [3], in assay [4], in assay [5] and in [6] was “inactive” in each case. Also, the result in assay [7], in assay [8], in [9], in assay [10], in [11] and in assay [12] was inactive. For the same compound, the call in assay [13], in assay [14], in assay [15], in assay [16], in [17] and in [18] was inactive.
As to `C[C@]12CC[C@H]3[C@@H](CCC4=CC(=O)CC[C@@H]43)[C@@H]1CC[C@@H]2OC(=O)CCc1ccccc1`, the Potency result in [1], in assay [2], in assay [3], in assay [4], in assay [5] and in assay [6] was “inactive” each time. Moreover, in [19], the Potency entry was “inactive”. Further, the result in assay [7], in assay [8], in assay [9], in assay [10], in [11] and in [12] was inactive. Also, the result in assay [13], in assay [14], in assay [15], in assay [16], in assay [17] and in assay [18] was inactive. In assay [20], the Potency is 6.74 µM (active).
With `C[N+](C)(C)CCOC(=O)C(O)(c1ccccc1)c1ccccc1`, the Potency entry in [1], in [2], in assay [3], in assay [4], in assay [5] and in assay [6] was “inactive” each time. Moreover, the call in assay [7], in assay [8], in assay [9], in [10], in [11] and in assay [12] was inactive. The call in assay [13], in [15], in assay [16], in assay [17] and in [18] was inactive.
As for `COc1ccccc1N1CCNCC1`, the Potency entry in [1], in assay [2], in assay [3], in assay [4], in [5] and in assay [6] was “inactive” throughout. Also, in [20], the Potency result is “inactive”. In addition, the result in assay [7], in assay [8], in assay [9], in assay [10], in [11] and in assay [12] was inactive. In addition, the compound was called inactive in assay [13], in assay [14], in assay [15], in [16], in [17] and in assay [18].

(Values after PubChem BioAssay (Tox21).)
